Reference: the supplement of paper PMC12632987
Whole data set: some 4,500 sequences, median “median log2 fold change of GCK-ALFA target abundance (FLAG IP / Myc IP barcode read proportion)” near 0.078, cut for the lowest 2% near -0.6. Many of the other results were omitted from the sample, so the lowest values are more common in it than they were.

B1: GBRAP_52_5929 (protein)
chain: MREEARELAERVLEAAEAGDEERLRELLREIVEELDDEEIELVIDELAELTIERGPEYYDLFADIMDLLEDEVEKAGRDVERVQYAIARAAGRMYDALQA
B2: GBRAP_137_3627 (protein)
chain: ATVTIELRRYEDVVEITITLDDPEKAEAAAELVEDVAHEEGALAVSIELEEDGTLVVEVWVPRDKAEALLARLVERLTTELGATVVIRDLDTGEVRVVTP
B3: GBRAP_184_5122 (protein)
chain: DVVHRAVEGEKAEELIAASRAVVEEAAAAGKRLHLSVFAKNMSVEEIIEVIKAMGELKARYPQVSVTVDVLDELSEEEIDKVLKAADEAGVRVVIAIPEE
B4: GBRAP_11_2857 (protein)
chain: KKEKLKEAAELARKAAEALEKLLKEGVDDKELQKKIEELLKKLLELVKEYGDPDLIKLAEIALENFQKAKKDPKNAEKYIKEALAAVRVLEGNLLLEIDE
B5: GBRAP_9_7127 (protein)
chain: KKELVEKLKEVVEEMIEDISKVVPEVTEEMKEEFLKKVEELEKEALEDESLTPEEIKEKFKELVEEIKEEVKKIVDEELKKLVEAIALTALEEIDEIVEE
B6: GBRAP_52_6037 (protein)
chain: MREKMREKAEEIVKLVLEGKLEEAEKLIRELVETLSEEELLLLGEELARIAREAPEEELDAILEAAFILADELIEGGYEEVLADEIEARVTRAAVERLER
B7: GBRAP_11_2679 (protein)
chain: KKEQLKKIAEIAKELAEAIEKLLKEGVDNEKLLKEIKKLLKELKELAEKYADEGLKTLAEIAAELFEEALANPENAEHYLELLLAAVRVLLANVEEEIDE
B8: GBRAP_52_6366 (protein)
chain: DLEEAVKLLREAVKAVLEGKEEEAEKILKEIVENFSEETILEAARRLAEELLEKSLEEAEAFLEAAIMLADILEEAGKSEVVGDEIEAIAARTLMEIRER
B9: GBRAP_11_2721 (protein)
chain: KAEKLKALAEKAEALAEKVEKLIKEGPKKEEIKKLAEEVEKLREEAKKIGASEDVLKTLDIAAENLKKAIEDPSNVEEHLKNAAAALRVAAGQLLLEAEE
B10: GBRAP_160_4055 (protein)
chain: AEEKERLIADVDAAEAAILAVIDEEGAEAAAVMADGEFGAIIMEAAELPTASDELVDALEAIRDALVAGLRANAAASPAELKALVRAAAAAAKEAIKKHY
B11: GBRAP_160_4135 (protein)
chain: SEELEKLIKEIKEIGEEALEMIEGETPENAKVIARVALGDIVMLVESNDAISEETEDEIGKIADEAEATLKANPDLTVEEIKALLKEATEKVVEIIEKEK
B12: GBRAP_52_6086 (protein)
chain: MEERLEALAREIAAAVAAGDREGALALIEEAIKELSVEEIRRLLRLAAERVAALGEDAHVLFVDLLDEAEDLMIKAGISEEDALLIVGDAEAALAKAVAA
B13: GBRAP_52_6087 (protein)
chain: MEERLEKLAKEIAEAVAAGKRDEALALMEKAIKELSVEEIKKLFKLAAELVAKLGEEAEELFVDLLDEAEDLLIEAGISEEDALLIVGDAEAALAKAVAA
B14: GBRAP_160_4202 (protein)
chain: EEKVKKIIEELKEETEEVIKLLDEVSVEEAAVFAEVEFGSVLMLAVELGIENDEILDVIDEAGDKIVKYLKENKDASVEELKKKIKEITEEAIKKIKELA
B15: GBRAP_39_5664 (protein)
chain: EEDEENELLFEYYLAKAEGYRIKEGISDEELIERGKELLKAIAKEHPEIKELVEELLKEVDKGDEDVGLAAAGIALDYLEGLPIEEIKEHLEKLLKYVKK
B16: GBRAP_184_5111 (protein)
chain: KLLEETIKANNKEELEKKLTEVVEKAVKEKADLLVIVEIPNLTPEMAEIIMDKVAKAKEAGIKNVLVEIVSDNLSDEVIDTIDKKAKEYGLTNVVLAMKE
B17: GBRAP_153_3948 (protein)
chain: SMESKEKLEKAKKLIEKIKKSEDPTEYIKELAKLLASMNLEERLEVAKEFNSLSEETVYKIFLTLATEEGFSVEELLELTTELNEEQQAAALKAIVEAQK
B18: GBRAP_39_5630 (protein)
chain: EEEEELELLESLAEADLAKREVETGLPAEELYAELLARAREAAADDPELLALIERLAALAEEHGPEARERLAAAMAAYLAGLPKEDIKRLLTALIEELEA
B19: GBRAP_48_5830 (protein)
chain: MKIDLEKLEALVKETVEEMKELYEEAKKEGLSDEDILKMIKAELGDLALELEEEGYTKAADYLLERENRDELAKKLLELFKEGKYEEAYEYLLKKLKEAE

Molecular target: GABARAP, O95166
Assay: median log2 fold change of GCK-ALFA target abundance (FLAG IP / Myc IP barcode read proportion) (log2 ratio); each designed protein is fused to an ALFA-tag nanobody in HEK293 cells to bring the named protein to FLAG-tagged glucokinase (GCK); Myc marks an untargeted standard; higher = target protein stabilised (more abundant)
Details: target protein: 3xFLAG-MCP-GCK-ALFA reporter; HEK293 landing pad (RPLP)
Procedure, shortened: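 HEK293 landing-pad cells received a recombined binder library fused to the ALFA nanobody and were induced with 2 μg mL^−1 doxycycline, then transfected with a plasmid encoding a FLAG-tagged target and a Myc-tagged standard. Lysates were collected after 48 h for anti-FLAG and anti-Myc immunoprecipitation, and the circular RNA barcodes were reverse transcribed, amplified and sequenced. Target abundance for each binder is the median log2 ratio of FLAG to Myc barcode read proportions. Barcodes had to reach a proportion of at least 10^−7 in both replicates, each binder needed at least 3 barcodes per replicate, a pseudocount of 10^−6 was applied, and the two replicates were pooled.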

Sequence of GABARAP, O95166 (O95166 whole entry, the tested form may be a part): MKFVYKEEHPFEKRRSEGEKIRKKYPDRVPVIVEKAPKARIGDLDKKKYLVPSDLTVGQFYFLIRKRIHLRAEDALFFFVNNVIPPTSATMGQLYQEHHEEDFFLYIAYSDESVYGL

Binder	median log2 fold change
B1	-0.453
B2	-0.0361
B3	0.0426
B4	0.0648
B5	0.275
B6	-0.655
B7	-0.169
B8	-0.214
B9	0.0939
B10	0.183
B11	-0.387
B12	-0.626
B13	-0.234
B14	-0.374
B15	0.132
B16	0.326
B17	0.294
B18	0.159
B19	0.224
